Data from PubChem BioAssay (NCI).
Compounds without any hit were thinned out: in the full panel of roughly 83,000, 20% have a hit.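 Each cell line was grown in a 96-well plate and treated with one concentration of compound for 48 hours. Values below 10 were considered active.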 Active and inactive are the calls of the source.

Legend:
Experiment in all cases: NCI-60 one-dose screen, 48 h (100 = growth as untreated, 0 = no growth, -100 = all killed)
Settings in all cases: 10 µM unless noted
[1] = system: HCT-15 colon
[2] = system: HT29 colon
[3] = system: SNB-75 CNS
[4] = system: SNB-19 CNS
[5] = system: U251 CNS
[6] = system: PC-3 prostate
[7] = system: SK-MEL-5 melanoma
[8] = system: UACC-62 melanoma
[9] = system: LOX IMVI melanoma
[10] = system: SK-MEL-28 melanoma

Measured: growth

CCN(Cc1ccc(CN(CC)C(=O)C(Cl)(Cl)Cl)cc1)C(=O)C(Cl)(Cl)Cl
inactive: [1] 94.2% | [2] 77.5% | [3] 87.7% | [4] 106% | [5] 91.6% | [6] 64.9% | [7] 71.2% | [8] 82.7% | [9] 78.3% | [10] 96.2%

CC(C)(C)c1cn2cccc(C(=O)N3CCN(CC(=O)Nc4ccc(Cl)cc4C(=O)c4ccccc4Cl)CC3)c2n1
inactive: [1] 47.5% | [2] 22.2% | [3] 78.4% | [4] 73.2% | [5] 43.4% | [6] 17.6% | [7] 12.5% | [8] 57.6% | [9] 63.5% | [10] 89.8%

COc1ncc(-c2ccc3ncnc(Nc4cccc(Cl)c4)c3c2)cc1N(S(C)(=O)=O)S(C)(=O)=O
inactive: [1] 54.9% | [2] 53% | [3] 41.1% | [4] 72.8% | [5] 82.1% | [6] 52.1% | [7] 73.6% | [8] 58.1% | [9] 63.7% | [10] 72.8%

CCCCCCCCCN1C(=O)/C(=c2\sc3n(c2=O)C2C(NN=3)N(CC)C(=O)N2CC)c2ccccc21 (stereo not given)
inactive: [1] 73% | [4] 39.7% | [5] 25.1% | [6] 34.3% | [7] 72.9% | [8] 23.7% | [9] 19.4% | [10] 41.3%
active: [2] 7.96% | [3] -14.4%

COc1ccc(/C=C/C(=O)c2cccc(B(O)O)c2)cc1O
inactive: [1] 12% | [2] 69.5% | [4] 59.5% | [5] 44.2% | [6] 59.9% | [7] 81.7% | [8] 33.7% | [9] 13.8% | [10] 79.2%
active: [3] 9.35%

CC1=CNNc2c3ncnc-3ncn21
inactive: [1] 102% | [2] 104% | [3] 101% | [4] 99.1% | [5] 102% | [6] 99.9% | [7] 99.7% | [8] 98.6% | [9] 106% | [10] 105%

COc1ccc(C(=O)N2CCN(C(=O)c3cc(OC)c(OC)c(OC)c3)CC2)cc1OCCCCOc1cc2c(cc1OC)C(=O)N1CCC[C@H]1C=N2
inactive: [1] 118% | [2] 45.8% | [3] 110% | [4] 99.4% | [5] 101% | [6] 104% | [7] 71% | [8] 97.2% | [9] 106% | [10] 136%

COc1ccc(OC)c(-c2ccc(-c3ccccc3N)c3[nH]c4ccccc4c23)c1
inactive: [1] 88.3% | [2] 63.4% | [3] 89.7% | [4] 89.1% | [5] 77.9% | [6] 59% | [7] 79.4% | [8] 64.4% | [9] 84% | [10] 107%

O=C(/C=C/CN1CCOCC1)Nc1cc2c(Nc3ccc(F)c(Cl)c3F)ncnc2cc1OCCOC(F)F
inactive: [1] 38.1% | [2] 43.3% | [3] 21.5% | [4] 70% | [5] 81.2% | [6] 46.1% | [7] 50.4% | [8] 65.7% | [9] 15.3% | [10] 77.5%

CCC(c1ccc(OC)cc1)C(CC)c1ccc(O)c(CN2CCCC2)c1 (stereo not given)
active: [1] 1.62% | [2] 4.26% | [5] 7.11% | [7] -91.8% | [8] -74.1% | [9] -79.1% | [10] -50.9%
inactive: [3] 71.5% | [4] 40.6% | [6] 24.4%

O=C(O)Cc1ccc2c(c1)Cc1cccnc1O2
inactive: [1] 103% | [2] 99.8% | [3] 87.9% | [4] 107% | [5] 102% | [6] 101% | [7] 99.5% | [8] 109% | [9] 100% | [10] 109%

CC(Br)C(OC(=O)c1ccccc1Cl)c1cc2c(cc1Br)OCO2 (stereo not given)
inactive: [1] 86.9% | [2] 85.5% | [3] 67.4% | [4] 93.7% | [5] 95.9% | [6] 82.8% | [7] 87% | [8] 72.5% | [9] 92.1% | [10] 94.5%

Cn1c(=O)c2c(nc3n2CCN(CCc2ccc(OCCN4CCOCC4)cc2)C3)n(C)c1=O
inactive: [1] 105% | [2] 107% | [3] 101% | [4] 108% | [5] 105% | [6] 94.1% | [7] 94.2% | [8] 98.8% | [9] 97% | [10] 111%

COc1cccc(C2CC(=O)Nc3c2c(C)nn3-c2nc3ccccc3[nH]2)c1OC (stereo not given)
inactive: [1] 59.4% | [2] 86.6% | [3] 74.8% | [4] 87.1% | [5] 63.6% | [6] 62.8% | [7] 60.1% | [8] 51.3% | [9] 54.2% | [10] 79.5%

FC(F)(F)c1cccc(-n2nnc3cnc(Nc4ccc(N5CCCCC5)cc4)nc32)c1
active: [10] -0.691%
inactive: [1] 66.1% | [2] 74.3% | [3] 65.7% | [4] 94.3% | [5] 62.9% | [6] 50.2% | [7] 86.7% | [8] 48.2% | [9] 90%

CCC1CCc2nc3sc(C(=O)Nc4cccc(C)c4)c(N)c3cc2C1 (stereo not given)
inactive: [1] 43.7% | [2] 47.6% | [3] 71.2% | [4] 86% | [5] 66.6% | [6] 66.7% | [7] 54.5% | [8] 49.2% | [9] 72.7% | [10] 69.7%

CCOC(=O)CC/C(C)=N\Nc1ccc([N+](=O)[O-])cc1
inactive: [1] 35.8% | [2] 52.9% | [3] 93% | [4] 95.5% | [5] 69.1% | [6] 49.7% | [7] 54.3% | [8] 23.5% | [9] 17.1% | [10] 99.9%

O=C1NCC(c2cc3ccccc3[nH]c2=O)Nc2ccccc21 (stereo not given)
inactive: [1] 106% | [2] 98.3% | [3] 99.6% | [4] 102% | [5] 102% | [6] 93.2% | [7] 97.2% | [8] 98.3% | [9] 98.5% | [10] 103%

Cc1nc(Nc2cccnc2)sc1C(=O)/C=C/c1ccc(F)cc1
inactive: [1] 20.4% | [4] 18.9% | [5] 12.9% | [6] 27.6% | [7] 67.6% | [8] 46.3% | [10] 87.6%
active: [2] 8.45% | [3] 2.4% | [9] 8.41%

O=C(CNc1ccc(Cl)cc1)Nc1ccc(-c2nc3ccccc3s2)cc1
inactive: [2] 47.9% | [3] 60.1% | [4] 63.6% | [5] 26.3% | [6] 85.3% | [7] 25% | [8] 30.1% | [10] 99.5%
active: [1] -13.9% | [9] -41%

Nc1c(C(=O)c2ccc(F)cc2)sc2nc3c(cc12)CCCC3
inactive: [1] 58.4% | [2] 66% | [3] 85.8% | [4] 95.4% | [5] 79.4% | [6] 80.7% | [7] 89.2% | [8] 75% | [9] 75.8% | [10] 76.8%

O=S(=O)(NCCCNc1cc(-c2cn(-c3ccccc3)nc2-c2cccc(O)c2)ccn1)c1ccc(Cl)cc1
active: [1] -5.43% | [2] -32.7% | [6] 1.79% | [7] -19.5% | [9] 3.96% | [10] -27.5%
inactive: [3] 20.3% | [4] 43.8% | [5] 13.8% | [8] 17.1%

O=Nc1c(-c2c(O)[nH]c3ccc([N+](=O)[O-])cc23)[nH]c2ccc(O)cc12
active: [3] -28.1% | [5] 0.602% | [6] 2.12% | [7] -40.9% | [8] -34.4% | [9] -32.4% | [10] -11%
inactive: [1] 10.3% | [2] 69.2% | [4] 17.5%

COc1ccc(C2SCC(=O)N2NC(=O)c2ccc(NC(=O)c3ccccn3)cc2)cc1OC (stereo not given)
inactive: [1] 107% | [2] 97.8% | [3] 84.3% | [4] 95.5% | [5] 94.2% | [6] 95.3% | [7] 102% | [8] 91.5% | [9] 99.5% | [10] 104%

NC(=O)c1c(NC(=O)c2ccc(OCC3CCCO3)cc2)sc2c1CCCC2 (stereo not given)
inactive: [1] 101% | [2] 105% | [3] 135% | [4] 106% | [5] 95.2% | [6] 74.4% | [7] 78.2% | [8] 85% | [9] 105% | [10] 125%

COc1cccc2cc(-c3cc4ccccc4[nH]3)/c(=N/C(=S)Nc3ccccc3)oc12
inactive: [1] 89.2% | [2] 81.8% | [4] 66.1% | [5] 77% | [6] 68.8% | [7] 76.1% | [8] 76% | [9] 80% | [10] 80.1%
active: [3] -45.3%

CC(C)C(C(=O)CCN(C)C)c1ccc(Cl)cc1 (stereo not given)
inactive: [1] 92.6% | [2] 106% | [3] 87.8% | [4] 95.1% | [5] 83.7% | [6] 86.9% | [7] 102% | [8] 89.7% | [9] 98.5% | [10] 107%

CN1C(=O)[C@H]2c3c1cccc3[C@@]13NC(=O)O[C@H]1[C@H](CCC3(C)C)C2(C)C
inactive: [1] 93.6% | [2] 100% | [3] 81.1% | [4] 90.7% | [5] 103% | [6] 84.6% | [7] 98.1% | [8] 85.4% | [9] 100% | [10] 109%
